This note sets out measurements from the supplement of paper PMC6555819.

The assay concerns VDR:RXRa (NR concentration 270 nM, RXRa partner concentration 90 nM). In words: PBM binding z-score (relative to random genomic background probes); higher = stronger binding; sequences stand for … in GC…GCGATTGACAGCGTAGAATGAAGG
The method, then: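 Protein-binding microarray (Agilent 4x180K custom design, double-stranded 60-nt probes: 5' GC cap, 34-nt variable region, 24-nt constant primer region; full probe sequence given). Purified or IVT nuclear receptor:RXRα heterodimers (3:1 NR:RXRα, mostly 270:90 nM) or homodimers were incubated for 1 h in PBS with 2% milk and no ligand, then detected with Alexa488 antibodies. Fluorescence from o1-orientation probes (~5 replicates averaged) was converted to z-scores against 500 random hg19 background probes. Variable regions are seed direct-repeat (DR0–DR5) sites, all their single-nucleotide variants and half-site ablations.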
Turning to CCTAGGAGGACAGAAGGTCAGAGCTGTCCGCTTT, the PBM binding z-score came to 1.09. The result for AGTCAAAGTTCTCTAGGTAACGTAAGATTCAGCT reads -0.0211; that for CAGCCTAGGTCAGGGCTAGTATAGGAGGAACGTT, -0.00307. The result for AGTCAAAGTTCAGGACGAGGTGACGTAAAGCACG reads 3.27; that for GCTAGTTCGTCAGTAAAAGGTCACACACCGGTCG, 4.28. The result for CGAACTAGGTCAGAACAGGACAGTGCAGGATGAT reads 0.787; that for ATATGTAGGTTACTTCCGGGTCATTCAGGCTATG, 3.93; that for ATCTCTAGGTAACCAAGTTCTGTGAATGCCGAAC, 0.866. As for CCTTCCGGGTCAAGGTTATAGCACGGGTGGTACG, the PBM binding z-score was 3.38. The result for CAGACTAGGTCACGAAAGGTCAAAGTCGAATGAC reads 6.8. Take ACTTACGGGTCAACGAGGTTATACCACGCGTATA: the PBM binding z-score came out at 7.92. The result for TCTATTAGTTGAAGGGCATCCGACGAGTCCGTTT reads 1.08; that for CGAACTTGGTCAGAACAGGACAGTGAAGGATGAT, -0.145; that for CTCGAAAGGTAGGTTGAGGTGAGTATACGGATAA, 0.309. The value for TCTATTAGCTGATTAGGGCAACCGAAACAGCGGA was 0.11.

As to TATACAGGGGCAAAGGCCAGAGTACGAATGTCGA, the PBM binding z-score worked out at 1.03. In the case of ACTAGTTGGTCAGCTGAGGTCGCACACAATTCGG, the PBM binding z-score worked out at 2.2.

Consider ATATGTAGGTTATCGAGTCATTCAGTTTGCGCAT, for which the PBM binding z-score turned out to be 1.72. The result for CGAACTAGGTCATTGACAGGACAGGGAATAGTAA reads 2.12.

Take CGTCAAAGTTCAACTAAGGTATCGTAAAGCACGC: the PBM binding z-score is 4.28. The value for TGAAGGAGGTTATAAGATCAGGGAACGTTGCAAA was 0.323; that for GCTCGGAGGACAAGGTAAGAGCTTTGTCCGTAGA was -0.675; that for CCTCGGAGGACAACAGGAGGACAGAGCTGCCAGA was -0.461. The value for ACAGACAGGTGAGTGCAGGTAACTCAGCTGGACG was -0.127; that for GAAACGAGGGCAAAGTTGATAGCATCTGTCGACG was 1.69. The value for ACTAGCAGGCCAAGGTTCACTCAAGATTAGTCCG was 2.01; that for CAAACTAGGTCACAGAGGTCAAAGGCCGTGCGTA was 8.04.

As for CCTTACGGATCACTCCAGGTTATAGCATCGGAGT, the PBM binding z-score is 0.59. The value for CCTAGCAGGCCAATCCGGGTCACTCAAGGCTTGA was 2; that for ACTATTAGTTGGCTTAGGGCAACCGATACGACGC was 0.158. The result for AGTCAAAGTTCACTAGGTAACGTCAGATTCAGCT reads 3.95; that for CTCGAAAGGTCGTGCTCGGGTGAGTATACCAAAC, 3.43.

As to CGTCCAAGCTCAATGCTAGGTCAGTGAAAGCATT, the PBM binding z-score is -0.0498. The value for CGTTCAAGGTCAGCAGGTCAGTGAAAGCGACGTG was 4.25; that for CCTCGGAGGACAACACGAGGTCAGAGCTGCCAGA was 2.72. The result for TCTTGTAGATCAGCAGGTTACGAAAGCTGGCCAA reads -0.0746; that for AATACAGGGTCATCGTAGGCCAGAGCACGCACAG, 5.2; that for TCAGACAGGTGAAGGTAGCTCAGGTACGCAGTCG, 0.353. For CCTCAAAGTTCAACTAAGGTAACGTAAAGCACGC, the PBM binding z-score came to 4.88. The value for TCGAGTATGTTACCAATGGGGCATTCAGCTTTCT was -0.0704.
